From PubChem
Many of the other results were omitted from the sample, so hits are more common in it than they were.
PRC2 inh: blocks human EZH2/PRC2 H3K27 methylation. Q15910. DELFIA TRF, 1 h. inhibition, % at 12.5 µM. 0.35% of 57,000 active. AID 651548;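 active = mean inhibition of replicates at least 50% and every single replicate also reaching 50%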;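 note: dimethyl H3K27 on biotinylated H3 21-44 peptide detected by antibody; plate controls were median neutral control wells for no effect and median positive control wells for full effect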
Target sequence (Q15910 whole entry, looked up): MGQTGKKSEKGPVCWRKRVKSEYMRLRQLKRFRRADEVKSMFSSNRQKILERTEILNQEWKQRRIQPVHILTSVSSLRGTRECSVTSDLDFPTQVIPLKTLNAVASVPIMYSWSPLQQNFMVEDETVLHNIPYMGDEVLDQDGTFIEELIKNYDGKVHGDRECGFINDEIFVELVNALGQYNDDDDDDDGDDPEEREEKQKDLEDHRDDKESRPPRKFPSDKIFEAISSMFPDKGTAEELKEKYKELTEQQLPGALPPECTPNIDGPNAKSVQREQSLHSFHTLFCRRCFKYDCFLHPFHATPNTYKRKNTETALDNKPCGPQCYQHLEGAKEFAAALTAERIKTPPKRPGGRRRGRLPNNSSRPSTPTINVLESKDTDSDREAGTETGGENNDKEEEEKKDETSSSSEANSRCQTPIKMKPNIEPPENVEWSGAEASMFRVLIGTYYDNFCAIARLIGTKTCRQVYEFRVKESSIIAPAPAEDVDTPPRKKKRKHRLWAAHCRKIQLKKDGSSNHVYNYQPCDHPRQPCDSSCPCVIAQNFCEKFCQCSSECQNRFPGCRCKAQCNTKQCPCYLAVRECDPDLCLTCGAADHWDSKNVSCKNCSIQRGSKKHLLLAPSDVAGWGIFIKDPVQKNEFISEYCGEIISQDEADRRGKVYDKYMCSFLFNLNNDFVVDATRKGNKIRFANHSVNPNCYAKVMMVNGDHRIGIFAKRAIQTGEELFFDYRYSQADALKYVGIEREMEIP
* marks the source's active call; other numbers are inactive results.

SMILES | PRC2 inh
C[C@H]1CN([C@@H](C)CO)S(=O)(=O)c2ccc(C3=CCCC3)cc2O[C@@H]1CN(C)C(=O)CC1CC1 | 9
CC(C)(C)OC(=O)Nc1ccc(/C=N/NC(=O)c2ccc(C(=O)NO)cc2)cc1 | 10
C[C@@H]1CN([C@@H](C)CO)S(=O)(=O)c2ccc(C#CCC3CCCC3)cc2O[C@H]1CN(C)Cc1cccc(C(=O)O)c1 | 62*
COc1ccc([Si](C)(C)[C@@H]2[C@@H](CCO)O[C@]3(C(=O)N(Cc4ccc(NC(C)=O)cc4)c4ccccc43)[C@H]2C)cc1 | 20
N#C/C(=C/c1ccc(O)c(O)c1)C(=O)Nc1ccccc1 | 18
Cc1ccc(S(=O)(=O)N(C(=O)C2CCCCC2)c2ccc3oc(=O)sc3c2)c(C)c1 | 54*
NNC(=O)c1ccccc1O | -44
Cc1ccccc1OCC(=O)Nc1cccc(-c2nc3ccccc3s2)c1 | 40
O=C(/C=C/c1ccc(O)c(O)c1)OCCc1ccccc1 | 15
COc1cc(/C=C/C(=O)NCCSc2c[nH]c3ccccc23)cc(OC)c1OC | -5
O=C1CCCc2c1n(CCN(Cc1ccccc1)Cc1ccccc1)c1ccc(Cl)cc21 | -6
CO[C@@H]1CN(C)C(=O)c2ccc(NS(=O)(=O)c3cccc(F)c3)cc2OC[C@@H](C)N(Cc2cc(F)ccc2F)C[C@H]1C | 38
O=C(CSc1n[nH]c(-c2ccc(Cl)cc2Cl)n1)Nc1cc(C(F)(F)F)ccc1Cl | 9
CC1OC(OCC2OC(Oc3cc(O)c4c(=O)c(-c5ccc(O)cc5)coc4c3)C(O)C(O)C2O)C(O)C(O)C1OC1OC(CO)C(O)C(O)C1O (stereo unspecified) | 64*
NC(=O)CCCc1c[nH]c2ccccc12 | -9
NC(=O)C1(N2CCCCC2)CCN(CC(=O)Nc2ccc(Br)cc2)CC1 | -13
O=C(Nc1ccc(S(=O)(=O)Nc2ncccn2)cc1)C1CCC1 | -3
COc1ccc(N(CC(=O)Nc2ccc(C)cc2C)S(C)(=O)=O)cc1 | 15
COC(=O)CCCCCCC(=O)N/N=C/c1cccc(OCCO)c1 | 6
C[C@H]1CN([C@@H](C)CO)S(=O)(=O)c2ccc(C3=CCCCC3)cc2O[C@@H]1CN(C)Cc1cccc(C(=O)O)c1 | 44
C[C@@H]1CN([C@H](C)CO)S(=O)(=O)c2ccc(-c3ccccc3)cc2O[C@H]1CN(C)Cc1cccc(F)c1 | 55*
Cc1ccc(Oc2ccc(NC(=O)CCCC(=O)O)cc2)cc1C | -2
CN(CC(=O)Nc1cccc(I)c1)S(=O)(=O)c1ccc(Cl)cc1 | 53*
COC(=O)CCCCCCC(=O)N/N=C/c1ccc(-c2cccc(Cl)c2)o1 | 54*
Cc1ccc(NC(=O)CCC(=O)c2ccc(Oc3ccccc3)cc2)cc1 | 52*
SMILES | PRC2 inh
COC(=O)c1ccccc1NC(=O)NCc1ccc(C(=O)O)cc1 | -2
O=C(CSc1n[nH]c(-c2ccc(Cl)cc2Cl)n1)Nc1cccc(C(F)(F)F)c1 | 29
O=C1c2ccccc2C(=O)N1CCSc1nnnn1-c1ccccc1 | -3
O=C(CCSc1nnc(-c2ccccc2)o1)Nc1ccc(F)cc1 | -15
COC(=O)C1=COC(O[C@@H]2O[C@H](CO)[C@@H](O)[C@H](O)[C@H]2O)[C@@H]2[C@@](C)(O)[C@@H](OC(=O)/C=C\c3ccccc3)C[C@]12O (stereo partly specified) | 22
CCC1=C/C(=C\N(C)c2ccccc2)C(=O)S1 | 5
[N-]=[N+]=Nc1cccc(C(=O)N2CCC3(CC2)C(=O)NCN3c2ccccc2)c1 | 5
CCn1c(SCC(N)=O)nnc1-c1ccncc1 | -5
COC(=O)c1ccc(C2C(Oc3ccc(OC)cc3)C(=O)N2Cc2ccc(F)cc2)cc1 (stereo unspecified) | 51*
C[C@@H]1CN([C@@H](C)CO)C(=O)c2cc(C#Cc3ccncc3)cnc2O[C@@H]1CN(C)CC1CCOCC1 | 14
C[C@@H]1O[C@@H](O[C@@H]2[C@@H](O)[C@H](Oc3c(-c4ccc(O)cc4)oc4cc(O)cc(O)c4c3=O)O[C@H](CO)[C@H]2O)[C@H](O)[C@H](O)[C@H]1O | 59*
Cc1ccc(S(=O)(=O)N[C@H](C(=O)NCCn2cc(C(=O)NO)nn2)C(C)C)cc1 | 5
C=CCN(CC=C)S(=O)(=O)c1ccc(C(=O)Nc2ccccc2-c2nc3ccccc3[nH]2)cc1 | -16
CCOc1cccc(NC(=O)C2CC(=O)N(/N=C(\C)c3ccc(Br)s3)C(=N)S2)c1 (stereo unspecified) | 92*
COC(=O)CCCCCCC(=O)N/N=C/c1cccnc1 | 24
Cc1ccc(S(=O)(=O)NCCSc2ncc(-c3ccc([N+](=O)[O-])cc3)[nH]2)cc1 | 12
C[C@H]1CN([C@@H](C)CO)S(=O)(=O)c2ccc(-c3ccccc3)cc2O[C@H]1CN(C)Cc1cccc(F)c1 | 35
NC(=O)[C@@H]1[C@H]2C(=O)O[C@H](c3ccccc3)[C@H](c3ccccc3)N2[C@H](c2ccccc2OCCO)[C@@]12C(=O)Nc1ccc(C#CCCO)cc12 | -38
C[C@@H]1O[C@@H](O[C@H]2[C@H](O[C@H]3CC[C@@]4(C)C(CC[C@]5(C)C4CC=C4C6CC(C)(C)CC[C@]6(C(=O)O[C@@H]6O[C@H](CO[C@@H]7O[C@H](CO)[C@@H](O[C@@H]8O[C@@H](C)[C@H](O)[C@@H](O)[C@H]8O)[C@H](O)[C@H]7O)[C@@H](O)[C@H](O)[C@H]6O)CC[C@]45C)[C@]3(C)CO)OC[C@H](O)[C@@H]2O)[C@H](O)[C@H](O)[C@H]1O (stereo partly specified) | 20
Cc1cc(C)nc(NS(=O)(=O)c2ccc(N)cc2)n1 | 8
COc1ccccc1-c1nnc(SCC(=O)c2ccc(NC(C)=O)cc2)o1 | -44
Cc1cc(C)c(C#N)c(SCC(=O)Nc2sc3c(c2C#N)CCC3)n1 | 6
CS(=O)(=O)N(CC(=O)Nc1cccc(C(F)(F)F)c1)c1cc(Cl)c(Cl)cc1Cl | -2
COc1cc(-c2oc3cc(O)cc(O)c3c(=O)c2OC2OC(CO)C(O)C(O)C2O)ccc1O (stereo unspecified) | 56*
C[C@H]1CN([C@@H](C)CO)C(=O)c2cc(C#Cc3ccccc3)cnc2O[C@@H]1CN(C)CC1CCOCC1 | -12
CCCC#Cc1cnc2c(c1)C(=O)N([C@H](C)CO)C[C@H](C)[C@@H](CN(C)C(=O)CN1CCOCC1)O2 | 10
CC(=O)c1c(C)oc2ccc(N(C(=O)c3ccncc3)S(=O)(=O)c3ccc(F)cc3C)cc12 | 13
C[C@H]1CN([C@@H](C)CO)S(=O)(=O)c2ccc(C3=CCCCC3)cc2O[C@H]1CN(C)Cc1cccc(C(=O)O)c1 | 17
CCOc1ccc(NC(=O)N(Cc2cn(C)c3ccccc23)C2CCCCC2)cc1 | 1
